Bioassay records from PubChem.
The list is not random: actives were taken first. Their share in the collection is about 1.1%.
LmPK inh = qHTS Assay for Inhibitors of Leishmania Mexicana Pyruvate Kinase (LmPK). Q27686. purified LmPK, Kinase-Glo ATP luminescence, 1 h. Potency, µM (titrated, usually from 57.5 µM), without a hit: top-dose activity change, negative = inhibition, actives largely listed as inhibitors. actives 0.37% (n = 290,000). AID 1721, 2009; also: % is scaled to controls: 0 for no effect and ±100 for the full control effect
Target sequence (Q27686 whole entry, looked up): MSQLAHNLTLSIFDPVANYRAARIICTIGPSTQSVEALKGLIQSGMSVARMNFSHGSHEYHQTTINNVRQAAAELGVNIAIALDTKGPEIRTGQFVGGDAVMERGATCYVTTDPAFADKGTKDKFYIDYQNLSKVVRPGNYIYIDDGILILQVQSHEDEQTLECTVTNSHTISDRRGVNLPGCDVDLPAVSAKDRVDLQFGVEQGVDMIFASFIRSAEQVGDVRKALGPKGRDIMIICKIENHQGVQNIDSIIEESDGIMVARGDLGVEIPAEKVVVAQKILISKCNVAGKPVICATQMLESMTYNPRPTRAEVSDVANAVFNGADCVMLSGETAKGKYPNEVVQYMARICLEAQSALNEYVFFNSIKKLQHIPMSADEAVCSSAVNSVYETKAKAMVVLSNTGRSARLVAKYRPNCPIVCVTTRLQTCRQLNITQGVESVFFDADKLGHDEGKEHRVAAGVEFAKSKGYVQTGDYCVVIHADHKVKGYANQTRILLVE
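Purified LmPK (0.1 nM) converted ADP (0.1 mM) to ATP with PEP (0.5 mM) in imidazole buffer pH 7.2 with KCl and MgCl2, 1 h at room temperature. ATP was read by Kinase-Glo luminescence; data normalized to uninhibited and no-enzyme controls.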
SARS PLP yeast = qHTS of Yeast-based Assay for SARS-CoV PLP. S. cerevisiae expressing SARS-CoV PLpro, growth rescue. Potency, µM (titrated, usually from 32.9 µM), for the others: at the highest dose activity, positive = growth rescue, most hits filed as activators. actives 0.19% (n = 330,000); calls by dose curve; also: 0% is about no effect; nearly all actives have a fitted effect of over 55% in size
Giardia FBPA inh-1 = qHTS Assay for Inhibitors of Fructose-1,6-bisphosphate Aldolase from Giardia Lamblia | Potency, µM (series often up to 59.6 µM), without a hit: at the top dose activity, negative = inhibition, usual class: inhibitors | AID 2451, 2010 | actives 0.71% (n = 290,000) | purified Giardia FBPA; also: % is scaled to controls: 0 for no effect and ±100 for the full control effect; nearly all actives have a fitted effect of over 55% in size
Target sequence (A8B2U2 whole entry, looked up): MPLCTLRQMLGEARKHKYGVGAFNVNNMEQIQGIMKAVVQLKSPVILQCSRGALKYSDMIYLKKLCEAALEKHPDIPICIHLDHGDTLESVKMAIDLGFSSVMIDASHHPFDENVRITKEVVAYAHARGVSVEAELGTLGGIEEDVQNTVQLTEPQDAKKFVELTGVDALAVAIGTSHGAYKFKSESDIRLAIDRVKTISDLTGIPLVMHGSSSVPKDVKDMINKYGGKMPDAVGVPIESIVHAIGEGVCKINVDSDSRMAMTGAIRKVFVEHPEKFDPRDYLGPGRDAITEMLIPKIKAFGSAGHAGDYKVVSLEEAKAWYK
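Giardia FBPA (40 nM reagent) was preincubated 10 min at RT with compound (up to 57.5 uM final), then substrate plus GAPDH/TPI/NAD/arsenate coupling system with diaphorase/resazurin was added; resorufin fluorescence (525/598 nm) was read after 20 min.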
RE007 growth inh = qHTS Assay for Inhibitors of the HIV-1 protein Vpr. S. pombe RE007 Vpr strain, BacTiter-Glo ATP luminescence, 24 h. Potency, µM (series often up to 92.2 µM), for the others: at the top dose activity change, negative = less growth, hits mostly inhibitors. actives 0.21% (n = 360,000); active = well fitted falling curve with a large enough effect; inconclusive = small, poorly fitted or top-dose-only effect; inactive = no such curve, though single readings can be large or run the other way; also: % is scaled to controls: 0 for no effect and ±100 for the full control effect; nearly all actives have a fitted effect of over 50% in size
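Fission yeast strain RE007, carrying one chromosomally integrated HIV-1 vpr copy, was seeded at OD 0.01 in PMG+AL medium with 23 nL pinned compound. After 24 h at 30 °C and 99% humidity, viability was read by BacTiter-Glo luminescence.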
TbPYK inhibitor = qHTS of Trypanosoma Brucei Inhibitors. Potency, µM (highest dose often 76.8 µM), for inactives: at the highest dose activity, negative = inhibition, usual class: inhibitors. TbPYK enzyme, Kinase-Glo Plus ATP luminescence, 45 min. actives 0.12% (n = 410,000). AID 624173, 2012; also: % is scaled to controls: 0 for no effect and ±100 for the full control effect; nearly all actives have a fitted effect of over 50% in size
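Assay buffer: 50 mM TEA pH 7.2, 100 mM KCl, 10 mM MgCl2, 0.05% BSA, 0.01% Tween-20. Pyruvate kinase from T. brucei plus substrate met compound, then ADP (130 uM final). Luminescence was read post 45 min RT.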
Giardia growth = qHTS Assay for Inhibitors of Fructose-1,6-bisphosphate Aldolase from Giardia Lamblia: Giardia lamblia growth inhibition; shares compounds with Giardia FBPA inh-1; Giardia lamblia trophozoite growth inhibition; Potency, µM (doses to about 57.5 µM), for the others: at the highest dose activity change, negative = inhibition, usual class: inhibitors; actives 5% (n = 1,500);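 also: trophozoites exposed to compound for 48 h at 37 °C; % is scaled to controls: 0 for no effect and ±100 for the full control effect; nearly all actives have a fitted effect of over 70% in size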
Mammalian tox = qHTS Assay for Inhibitors of Fructose-1,6-bisphosphate Aldolase from Giardia Lamblia: Mammalian cellular toxicity; shares compounds with Giardia FBPA inh-1; mammalian cell viability counter-screen, qHTS; Potency, µM (series often up to 57.5 µM), inactives show top-dose viability change, negative = toxicity, hits mostly inhibitors; actives 4% (n = 1,500); AID 2786, 2010;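 also: Chinese hamster ovary cells used as mammalian cytotoxicity surrogate; viability measured as cellular ATP by luminescence; compound exposure lasted 48 h before reading; % is scaled to controls: 0 for no effect and ±100 for the full control effect; nearly all actives have a fitted effect of over 60% in size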
Giardia FBPA inh-2 = qHTS Assay for Inhibitors of Fructose-1,6-bisphosphate Aldolase from Giardia Lamblia: Primary screen confirmation; shares compounds with Giardia FBPA inh-1; purified Giardia aldolase enzyme activity, qHTS; Potency, µM (top dose mostly 57.5 µM), inactives show top-dose activity change, negative = inhibition, hits mostly inhibitors; actives 5% (n = 1,500); AID 2787, 2010; also: % is scaled to controls: 0 for no effect and ±100 for the full control effect; nearly all actives have a fitted effect of over 45% in size
Rabbit aldolase = qHTS Assay for Inhibitors of Fructose-1,6-bisphosphate Aldolase from Giardia Lamblia: Rabbit FBPA Selectivity | shares compounds with Giardia FBPA inh-1 | Rabbit muscle FBPA enzyme inhibition, selectivity counter-screen | Potency, µM (series often up to 57.5 µM), for the others: top-dose activity, negative = inhibition, usual class: inhibitors | actives 4% (n = 1,500) | AID 2794, 2010; also: % is scaled to controls: 0 for no effect and ±100 for the full control effect; nearly all actives have a fitted effect of over 60% in size
GAPDH counter = qHTS Assay for Inhibitors of Fructose-1,6-bisphosphate Aldolase from Giardia Lamblia: Coupling assay counterscreen confirmation; actives 6% (n = 1,500); Potency, µM (series often up to 57.5 µM), for inactives: at the highest dose activity change, negative = inhibition, most hits filed as inhibitors; shares compounds with Giardia FBPA inh-1; GAPDH coupling enzyme counterscreen, biochemical, qHTS; AID 2795, 2010; also: % is scaled to controls: 0 for no effect and ±100 for the full control effect; nearly all actives have a fitted effect of over 55% in size
* = called active by the depositor; [ ] = dose if it differs, or a comment. Unless noted, calls follow the shape of the dose curve; as a rule, active = well fitted curve in the direction sought with a large enough effect; inconclusive = small, poorly fitted or top-dose-only effect, or another doubt; inactive = no such curve, though single readings can be large; an effect the other way counts as inactive or inconclusive. Potency is read from the fitted curve at half-maximal effect.

`COc1ccc(-c2cc(-c3ccco3)[nH]c(=O)c2C#N)cc1` gave LmPK inh 12.1%, SARS PLP yeast 2.9%, Giardia FBPA inh-1 19.9µM*, RE007 growth inh -0.3%, TbPYK inhibitor 2.8%, Giardia growth -28.7%, Mammalian tox -7.3%, Giardia FBPA inh-2 -11.8%, Rabbit aldolase -1.2% and GAPDH counter -0.6%.
Screening COc1ccc(Cc2n[nH]c(=S)n2N)cc1OC returned LmPK inh 3.1%, SARS PLP yeast 0.4%, Giardia FBPA inh-1 12.6µM*, RE007 growth inh -10.0%, TbPYK inhibitor inconclusive, Giardia growth -6.3%, Mammalian tox -1.4%, Giardia FBPA inh-2 -3.7%, Rabbit aldolase 5.8% and GAPDH counter 3.5%.
Screening CCc1cc2c(cc3c(=O)n(CC(=O)NC(C)c4ccccc4)ncn32)s1 (stereo unspecified) returned TbPYK inhibitor -8.3%.
Screening C=C1CCN(C(CC(C)C)C(=O)Nc2nc3ccc(Cl)cc3s2)S(=O)(=O)c2ccccc21 (stereo unspecified) returned Giardia FBPA inh-1 -0.8%.
`NS(=O)(=O)c1ccc(CCNC(=O)c2cccc3ccccc23)cc1` gave LmPK inh -5.3%, SARS PLP yeast -3.4%, Giardia FBPA inh-1 0.6%, RE007 growth inh 6.2% and TbPYK inhibitor 2.0%.
`CCN(CC)C(=O)c1c(C)[nH]c(=S)c(C#N)c1-c1ccco1` gave LmPK inh 52.0%, SARS PLP yeast -0.5%, Giardia FBPA inh-1 9.98µM*, RE007 growth inh 19.1%, TbPYK inhibitor 5.62µM*, Giardia growth 1.3%, Mammalian tox 1.4%, Giardia FBPA inh-2 4.6%, Rabbit aldolase -2.7% and GAPDH counter 8.4%.
`Cc1cc(Cl)ccc1N=c1ssnc1Cl` gave LmPK inh -12.1%, SARS PLP yeast -17.6%, Giardia FBPA inh-1 15.8µM*, RE007 growth inh 74.3%, TbPYK inhibitor inconclusive, Giardia growth -21.0%, Mammalian tox 6.8%, Giardia FBPA inh-2 -1.0%, Rabbit aldolase -3.2% and GAPDH counter 21.4%.
`Cc1ccc(S(=O)(=O)N2CCc3nc(COc4ccccc4)c4c(c3C2)CO[C@@H](C)C4)cc1` gave LmPK inh -4.4%[11.5 µM] and Giardia FBPA inh-1 3.0%[12.9 µM].
`CCN1CCN(c2cc(C)c3cc(NC(=O)/C=C/c4ccc(C)cc4)ccc3n2)CC1` gave TbPYK inhibitor -3.8%.
`COc1cc(CN2CCN(Cc3ccc([N+](=O)[O-])cc3)CC2)c([N+](=O)[O-])cc1OC` gave LmPK inh -3.4%, SARS PLP yeast -1.0%, Giardia FBPA inh-1 12.6µM*, RE007 growth inh 4.3%, TbPYK inhibitor -18.6%, Giardia growth -17.2%, Mammalian tox 8.7%, Giardia FBPA inh-2 inconclusive, Rabbit aldolase -23.2% and GAPDH counter -10.7%.
For COc1ccccc1CNC(=O)CC(c1ccc(C)cc1)N1Cc2ccccc2C1=O (stereo unspecified) the results were TbPYK inhibitor 0.4%.
For CN1C(=O)/C(=C2\SC(=S)N(NC(=O)c3cccnc3)C2=O)c2ccccc21 the results were LmPK inh 2.1%, SARS PLP yeast -1.8%, Giardia FBPA inh-1 7.08µM*, RE007 growth inh 0.2%, TbPYK inhibitor -2.8%, Giardia growth 11.2µM*, Mammalian tox 7.2%, Giardia FBPA inh-2 -2.9%, Rabbit aldolase 5.6% and GAPDH counter -4.2%.
`Cc1cccc(C)c1NC(=O)CSc1nnc(-c2ccco2)c(-c2ccco2)n1` gave LmPK inh 12.7%, SARS PLP yeast 0.1%, Giardia FBPA inh-1 7.92µM*, RE007 growth inh 7.7%, TbPYK inhibitor inconclusive, Giardia growth -0.2%[10.4 µM], Mammalian tox 15.1%, Giardia FBPA inh-2 inconclusive, Rabbit aldolase -22.8% and GAPDH counter inconclusive.
`COc1ccc(S(=O)(=O)NCCc2cn3ccsc3n2)cc1OC` gave TbPYK inhibitor 0.0%.
For CC(=O)Nc1nc(-c2ccc(Cl)cc2)nc(C)c1C(C)=O the results were LmPK inh 2.9%, SARS PLP yeast -3.5%, Giardia FBPA inh-1 7.06µM*, RE007 growth inh 17.5%, TbPYK inhibitor -1.9%, Giardia growth -0.2%[10.4 µM], Mammalian tox -16.5%, Giardia FBPA inh-2 -7.2%, Rabbit aldolase 6.8% and GAPDH counter 4.8%.
Screening Cc1cccc(N2CCN(S(=O)(=O)c3c(C(=O)N4CCC(C)CC4)c(C)n(C)c3C)CC2)c1C returned TbPYK inhibitor -6.7%.
Cn1cnc(Sc2ncnc3nc[nH]c23)c1[N+](=O)[O-] was read as LmPK inh 12.5%, SARS PLP yeast 0.9%, Giardia FBPA inh-1 14.1µM*, RE007 growth inh 47.7%, TbPYK inhibitor inconclusive, Giardia growth inconclusive, Mammalian tox 10.1%, Giardia FBPA inh-2 1.2%, Rabbit aldolase -3.3% and GAPDH counter 4.1%.
Cc1ccc(-n2ncc(C(=O)NCc3cccs3)c2C2CCN(C(=O)OC(C)(C)C)CC2)cc1 was read as TbPYK inhibitor -1.1%[15.4 µM].
For CNCCC1Sc2ccccc2Oc2ccccc21 (stereo unspecified) the results were LmPK inh -2.7%, SARS PLP yeast 0.3%, Giardia FBPA inh-1 17.7µM*, RE007 growth inh -10.7%, TbPYK inhibitor 3.7%, Giardia growth -9.4%, Mammalian tox 3.9%, Giardia FBPA inh-2 -1.9%, Rabbit aldolase 4.4% and GAPDH counter 5.3%.
